ELG1 repair inh: qHTS screen for small molecules that inhibit ELG1-dependent DNA repair in human embryonic kidney (HEK293T) cells expressing luciferase-tagged ELG1; HEK293T ELG1-luciferase reporter, luminescence, 16 h; DNA damage induced by 5-fluorouridine; Potency, µM (highest dose often 46.1 µM), without a hit: at the highest dose activity change, negative = inhibition, actives largely listed as inhibitors; hit rate 2.3% among 330,000; AID 504467, 2011; note: potency is the fitted concentration of half-maximal effect; nearly all actives have a fitted effect of over 55% in size
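Overnight (16 hr) co-exposure of 2,000 cells/well to 5-fluorouridine and compound at 37 °C preceded detection. Luciferase was quantified via ONE-Glo luminescence; loss of signal denotes inhibition.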
DT40 TDP1 no CPT: qHTS for Inhibitors of human tyrosyl-DNA phosphodiesterase 1 (TDP1): qHTS in cells in absence of CPT. Potency, µM (titrated, usually from 46.2 µM), inactives show top-dose activity change, negative = growth inhibition, actives largely listed as inhibitors. DT40 Tdp1-/- hTDP1 cells, no CPT, ATP luminescence, 48 h. hit rate 15% among 420,000; note: potency is the fitted concentration of half-maximal effect; nearly all actives have a fitted effect of over 55% in size
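Readout: luminescence from CellTiter-Glo after 30 min in the dark at RT. Cells: DT40 Tdp1-/- with stable hTDP1, 400/well. Exposure: compounds alone, ≥48 hr, 37 °C.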
HT1080 IDH1KD tx: qHTS for induction of synthetic lethality in tumor cells producing 2HG: qHTS for the HT-1080-IDH1KD cell line; hit rate 2% among 360,000; HT-1080 IDH1 knockdown viability, ATP luminescence, 48 h; Potency, µM (top dose mostly 46.1 µM), without a hit: at the highest dose activity, negative = toxicity, most hits filed as cytotoxic;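 note: potency is the fitted concentration of half-maximal effect; 0% = DMSO wells and -100% = cell-free medium wells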
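Luminescent ATP read-out (CellTiter-Glo, 10 min at room temperature) after 48 h compound exposure at 37 °C gave viability of IDH1-knockdown HT-1080 cells. Activity was normalised to DMSO and cell-free wells, then fitted as concentration-response curves.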
HT1080NT lethal: qHTS for induction of synthetic lethality in tumor cells producing 2HG: qHTS for the HT-1080-NT fibrosarcoma cell line. Potency, µM (series often up to 46.1 µM), inactives show top-dose activity, negative = less viability, hits mostly cytotoxic. HT-1080-NT fibrosarcoma viability, CellTiter-Glo ATP luminescence, 48 h. hit rate 1.6% among 360,000;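 note: NT is the 2HG producing partner of a matched IDH1 knockdown line; potency is the fitted concentration of half-maximal effect; 0% = DMSO-treated cells and -100% = media-only wells without cells; nearly all actives have a fitted effect of over 55% in size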
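A 48-hour cytotoxicity screen used HT-1080-NT cells plated 2 hours before compound delivery. ATP-based CellTiter-Glo luminescence measured viability, normalized to DMSO and no-cell controls.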
DT40 TDP1 CPT: qHTS for Inhibitors of human tyrosyl-DNA phosphodiesterase 1 (TDP1): qHTS in cells in presence of CPT. chicken DT40 Tdp1-/-;hTDP1 cells + 20 nM CPT, ATP luminescence, 48 h. Potency, µM (titrated, usually from 46.2 µM), without a hit: at the highest dose activity change, negative = growth inhibition, actives largely listed as inhibitors. hit rate 12% among 420,000. AID 686979, 2013; note: potency is the fitted concentration of half-maximal effect; nearly all actives have a fitted effect of over 55% in size
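Chicken DT40 Tdp1-/- cells complemented with human TDP1, 400 cells/well, exposed to compounds plus 20 nM camptothecin for at least 48 h at 37 C; viability read as ATP content by CellTiter-Glo luminescence.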
IL1B secr inh: qHTS for Inhibitors of Inflammasome Signaling: IL-1-beta AlphaLISA Primary Screen | hit rate 4.7% among 360,000 | THP-1 LPS/ATP IL-1B secretion, AlphaLISA, 16 h; active compounds read low | AID 743279, 2014 | activity change, % at 57.5 µM; in the data active = activity change below about -50%; inconclusive = mostly about -30% to -49%
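THP-1 cells pretreated 1 hr with compounds (up to 57.5 uM final), then stimulated with LPS (250 ng/mL final) plus ATP (1.25 mM final); secreted IL-1B measured by AlphaLISA after 16 hr, decreased signal indicating inhibition.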
* marks the source's active call; other numbers are inactive results; [ ] = another dose, or the depositor's remark. A selection: hits, their analogues and other compounds. The true share with any hit is near 19%. Unless noted, calls come from the whole dose curve; as a rule, active = well fitted curve in the direction sought with a large enough effect; inconclusive = small, poorly fitted or top-dose-only effect, or another doubt; inactive = no such curve, though single readings can be large; an effect the other way counts as inactive or inconclusive. Unless noted, % is set by controls: 0 for no effect and ±100 for the full control effect.

CC(=O)OC1CC2C(C)(C)C(O)CC[C@@]2(C)C2CC[C@@]3(C)C(c4ccoc4)OC(=O)C4OC43[C@]12C (stereo not given in full) was read as DT40 TDP1 no CPT 20.6µM* and DT40 TDP1 CPT inconclusive.
O=C1CCC[C@@H]2Cc3nc4ccc(Cl)cc4cc3[C@@H]3CCN1[C@H]23 was read as DT40 TDP1 no CPT inconclusive, HT1080 IDH1KD tx 8.6%, HT1080NT lethal 13.4%, DT40 TDP1 CPT inconclusive and IL1B secr inh 13.6.
Screening O=C1C=C(O)CC(c2ccc(Cl)c(Cl)c2)C1 (stereo not given) returned ELG1 repair inh 1.7%, DT40 TDP1 no CPT 6.1%, HT1080 IDH1KD tx 4.3%, HT1080NT lethal -2.9%, DT40 TDP1 CPT -4.1% and IL1B secr inh 22.4.
For CCNc1nc(NC(C)(C)C)nc(N2CCCCC2)n1 the results were ELG1 repair inh -18.9%, DT40 TDP1 no CPT 20.6µM*, HT1080 IDH1KD tx -16.1%, HT1080NT lethal -19.6%, DT40 TDP1 CPT 20.6µM* and IL1B secr inh -81.4*.
`Cc1noc(C)c1C(=O)N1CCC2(CCCN(c3ccccn3)C2)CC1` gave DT40 TDP1 no CPT inconclusive and DT40 TDP1 CPT -2.3%.
c1ccc(Nc2ccccn2)cc1 was read as ELG1 repair inh 26.3%, DT40 TDP1 no CPT 25.9µM*, HT1080 IDH1KD tx 15.8%, HT1080NT lethal 16.5%, DT40 TDP1 CPT inconclusive and IL1B secr inh -16.5.
For O=C(Nc1cccs1)Nc1nnc([C@@H]2C[C@H](O)[C@@H](CO)O2)s1 the results were DT40 TDP1 no CPT -15.4%, HT1080 IDH1KD tx 5.8%, HT1080NT lethal 2.1%, DT40 TDP1 CPT -29.8% and IL1B secr inh 62.2.
For CC(=NNC(=O)COc1cccc(C)c1)c1cccnc1 the results were ELG1 repair inh -10.0%, DT40 TDP1 no CPT 0.1%, HT1080 IDH1KD tx 9.1%, HT1080NT lethal 8.2%, DT40 TDP1 CPT -1.4% and IL1B secr inh 5.0.
Screening COc1cc(=O)n2c(c1C(=O)N(C)Cc1nonc1C)CCN(C(=O)c1ccc(C)c(C)c1)CC2 returned DT40 TDP1 no CPT 0.4% and DT40 TDP1 CPT 0.0%[9.04 µM].
CCCC(=O)Nc1cc2c3c(c1)CC(=O)N3CCC2 was read as ELG1 repair inh inconclusive, DT40 TDP1 no CPT inconclusive, HT1080 IDH1KD tx -4.1%, HT1080NT lethal 7.1%, DT40 TDP1 CPT -3.0% and IL1B secr inh -16.6.
For CCOC(=O)C1(c2ccccc2)SC(C(=O)OCC)(c2ccccc2)S1 (stereo not given) the results were DT40 TDP1 no CPT inconclusive, HT1080 IDH1KD tx 13.3%, HT1080NT lethal -0.9%, DT40 TDP1 CPT -16.9% and IL1B secr inh -66.2*.
For CC(=O)N1CCC2(CC1)CCN(c1ccc(-c3ccccc3)cc1)CC2 the results were DT40 TDP1 no CPT 8.2µM* and DT40 TDP1 CPT 10.3µM*.
Cc1ccccc1CN1C[C@H]2CON(C)[C@H]2C[C@H]1c1cccc(Br)c1 was read as DT40 TDP1 no CPT -29.1%, HT1080 IDH1KD tx -5.3%, HT1080NT lethal -0.4%, DT40 TDP1 CPT 0.5% and IL1B secr inh -18.2.
`O=C(C[C@@H]1C/C=C\CCC(=O)OC[C@@H]2CCCN2C1=O)N[C@H](CO)Cc1ccccc1` gave ELG1 repair inh 17.7%, DT40 TDP1 no CPT 2.2%, HT1080 IDH1KD tx 1.8%, HT1080NT lethal 3.1%, DT40 TDP1 CPT 19.6% and IL1B secr inh 15.3.
CCCCNC(=O)C1c2ccccc2OCC(=O)N1Cc1cccnc1 (stereo not given) was read as DT40 TDP1 no CPT -23.0%, HT1080 IDH1KD tx 12.0%, HT1080NT lethal 17.6%, DT40 TDP1 CPT 5.0% and IL1B secr inh 11.3.
N#Cc1c(N)n(C2OC(CO)C(O)C2O)c2ncnc(N)c12 (stereo not given) was read as DT40 TDP1 no CPT 0.0206µM*, HT1080 IDH1KD tx 0.517µM*, HT1080NT lethal 1.3µM*, DT40 TDP1 CPT 0.0164µM* and IL1B secr inh -101.8*.
Screening CCOc1cccc2c1OC1(C)CC2NC(=O)N1c1cccc(C(=O)N2CCN(c3ccccn3)CC2)c1 (stereo not given) returned ELG1 repair inh 2.5%, DT40 TDP1 no CPT -19.6%, HT1080 IDH1KD tx -0.3%, HT1080NT lethal 1.0%, DT40 TDP1 CPT -22.8% and IL1B secr inh -65.5*.
Screening Cc1ccc(NC(=O)c2sc3nc[nH]c(=O)c3c2C)cc1Cl returned DT40 TDP1 no CPT inconclusive and DT40 TDP1 CPT -28.7%.
COc1ccc(C(=O)N2CCC(C(=O)N3CCN(Cc4ccccc4)CC3)CC2)cc1 was read as ELG1 repair inh -2.9%, DT40 TDP1 no CPT -5.2%, HT1080 IDH1KD tx -0.5%, HT1080NT lethal 3.6%, DT40 TDP1 CPT 12.5% and IL1B secr inh -3.2.
Screening COCC(=O)N(CCc1ccc(OC)c(OC)c1)Cc1cc2cc(C)ccc2nc1Cl returned ELG1 repair inh 16.4µM*, DT40 TDP1 no CPT inconclusive, HT1080 IDH1KD tx -1.2%, HT1080NT lethal -29.0%, DT40 TDP1 CPT inconclusive and IL1B secr inh 6.6.
Screening Cc1cc(C)c2c(=O)n(CC(=O)NCCCN3CCN(c4ccccc4F)CC3)sc2n1 returned ELG1 repair inh inconclusive, DT40 TDP1 no CPT 3.26µM*, HT1080 IDH1KD tx 1.3%, HT1080NT lethal inconclusive, DT40 TDP1 CPT 4.61µM* and IL1B secr inh inconclusive.
N#CC1(CCCN2CCCCC2)c2ccccc2CCc2ccccc21 was read as DT40 TDP1 no CPT inconclusive, HT1080 IDH1KD tx -4.7%, HT1080NT lethal -16.0%, DT40 TDP1 CPT inconclusive and IL1B secr inh -57.1*.
For CCOC(=O)C1=C(C)N=c2s/c(=C\c3ccc(C(=O)O)cc3)c(=O)n2C1c1ccc(OC)cc1OC (stereo not given) the results were DT40 TDP1 no CPT inconclusive, HT1080 IDH1KD tx -0.1%, HT1080NT lethal -1.9%, DT40 TDP1 CPT inconclusive and IL1B secr inh -11.5.
